The values that follow come from ChEMBL document CHEMBL1961873, “Compounds: GSK PKIS; Assays: Nanosyn kinase panel” (2012).

The subject of assay [1] is Epidermal growth factor receptor (Homo sapiens), P00533 [T790M]. The note with it: at 1 µM.
In assay [2] the test system is Epidermal growth factor receptor (Homo sapiens), P00533 [L858R,T790M]. To be noted: at 0.1 µM.
Assay [3] has the same test system. To be noted: at 1 µM.
The target in assay [4] is Ephrin type-A receptor 2 (Homo sapiens) (UniProt P29317). To be noted: at 0.1 µM.
Assay [5] shares this target. To be noted: at 1 µM.
Assay [6] has as its target T1, Ephrin type-A receptor 3 (Homo sapiens) (UniProt P29320).
T1 sequence (whole entry): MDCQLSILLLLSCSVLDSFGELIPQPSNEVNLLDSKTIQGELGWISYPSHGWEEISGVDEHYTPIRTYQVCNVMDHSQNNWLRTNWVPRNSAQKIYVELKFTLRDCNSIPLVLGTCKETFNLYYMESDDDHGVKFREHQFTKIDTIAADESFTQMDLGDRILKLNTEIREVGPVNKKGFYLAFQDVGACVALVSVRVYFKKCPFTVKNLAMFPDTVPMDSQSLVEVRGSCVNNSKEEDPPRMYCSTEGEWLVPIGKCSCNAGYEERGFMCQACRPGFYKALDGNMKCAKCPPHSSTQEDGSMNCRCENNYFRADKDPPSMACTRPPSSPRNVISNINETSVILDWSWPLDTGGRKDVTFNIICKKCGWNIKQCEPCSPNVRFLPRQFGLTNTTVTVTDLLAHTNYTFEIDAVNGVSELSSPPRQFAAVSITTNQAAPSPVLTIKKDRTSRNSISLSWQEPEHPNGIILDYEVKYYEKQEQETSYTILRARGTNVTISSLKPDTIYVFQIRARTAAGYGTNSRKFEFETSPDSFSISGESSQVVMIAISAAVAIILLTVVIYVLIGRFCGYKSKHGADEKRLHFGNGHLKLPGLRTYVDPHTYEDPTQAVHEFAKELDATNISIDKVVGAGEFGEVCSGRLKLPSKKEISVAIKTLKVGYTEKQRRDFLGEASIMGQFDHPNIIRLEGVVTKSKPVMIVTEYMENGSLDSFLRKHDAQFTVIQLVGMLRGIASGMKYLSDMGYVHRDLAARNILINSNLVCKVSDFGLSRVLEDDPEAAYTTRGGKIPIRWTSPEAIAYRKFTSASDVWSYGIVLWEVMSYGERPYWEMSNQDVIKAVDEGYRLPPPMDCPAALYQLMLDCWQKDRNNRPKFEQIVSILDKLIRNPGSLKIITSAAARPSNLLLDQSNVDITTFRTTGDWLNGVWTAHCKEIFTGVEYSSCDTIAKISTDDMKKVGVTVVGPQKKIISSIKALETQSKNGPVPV
To be noted: at 0.1 µM.

For assay [7], the target named is T1, Ephrin type-A receptor 3 (Homo sapiens). To be noted: at 1 µM.
Assay [8] has as its target Ephrin type-A receptor 4 (Homo sapiens) (UniProt P54764). The note with it: at 0.1 µM.
Assay [9] shares this target. The note with it: at 1 µM.
Assay [10] addresses T2, Ephrin type-B receptor 2 (Homo sapiens) (UniProt P29323).
T2 sequence (whole entry): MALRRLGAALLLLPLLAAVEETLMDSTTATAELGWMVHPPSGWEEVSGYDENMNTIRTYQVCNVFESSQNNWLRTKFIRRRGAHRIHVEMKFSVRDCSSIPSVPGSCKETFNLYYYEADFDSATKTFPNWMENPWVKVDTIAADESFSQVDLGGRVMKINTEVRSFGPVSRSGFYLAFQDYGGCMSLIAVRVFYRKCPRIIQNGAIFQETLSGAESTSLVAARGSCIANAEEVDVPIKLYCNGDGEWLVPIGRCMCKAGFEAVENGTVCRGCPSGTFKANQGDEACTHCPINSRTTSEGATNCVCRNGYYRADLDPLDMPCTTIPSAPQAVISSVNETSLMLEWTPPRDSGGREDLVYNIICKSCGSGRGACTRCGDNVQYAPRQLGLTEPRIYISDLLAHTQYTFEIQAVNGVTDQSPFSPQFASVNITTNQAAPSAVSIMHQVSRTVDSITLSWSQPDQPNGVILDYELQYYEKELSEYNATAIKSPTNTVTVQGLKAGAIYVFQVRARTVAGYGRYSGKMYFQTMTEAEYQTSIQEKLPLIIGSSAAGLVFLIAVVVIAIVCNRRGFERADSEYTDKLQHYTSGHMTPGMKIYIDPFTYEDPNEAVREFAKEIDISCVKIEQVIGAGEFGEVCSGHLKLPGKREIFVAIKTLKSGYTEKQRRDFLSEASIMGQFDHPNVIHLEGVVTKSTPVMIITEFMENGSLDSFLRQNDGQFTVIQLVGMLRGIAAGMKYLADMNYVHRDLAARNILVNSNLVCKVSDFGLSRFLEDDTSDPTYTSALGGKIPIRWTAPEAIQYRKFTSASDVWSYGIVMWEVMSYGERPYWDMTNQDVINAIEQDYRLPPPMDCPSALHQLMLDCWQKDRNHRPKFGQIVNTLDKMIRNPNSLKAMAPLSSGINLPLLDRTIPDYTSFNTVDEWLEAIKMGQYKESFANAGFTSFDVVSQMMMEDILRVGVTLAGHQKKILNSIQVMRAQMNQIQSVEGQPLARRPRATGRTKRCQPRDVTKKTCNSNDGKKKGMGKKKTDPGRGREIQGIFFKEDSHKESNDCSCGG
The note with it: at 0.1 µM.

The target in assay [11] is T2, Ephrin type-B receptor 2 (Homo sapiens). To be noted: at 1 µM.
Assay [12] deals with T3, Ephrin type-B receptor 3 (Homo sapiens) (UniProt P54753).
T3 sequence (whole entry): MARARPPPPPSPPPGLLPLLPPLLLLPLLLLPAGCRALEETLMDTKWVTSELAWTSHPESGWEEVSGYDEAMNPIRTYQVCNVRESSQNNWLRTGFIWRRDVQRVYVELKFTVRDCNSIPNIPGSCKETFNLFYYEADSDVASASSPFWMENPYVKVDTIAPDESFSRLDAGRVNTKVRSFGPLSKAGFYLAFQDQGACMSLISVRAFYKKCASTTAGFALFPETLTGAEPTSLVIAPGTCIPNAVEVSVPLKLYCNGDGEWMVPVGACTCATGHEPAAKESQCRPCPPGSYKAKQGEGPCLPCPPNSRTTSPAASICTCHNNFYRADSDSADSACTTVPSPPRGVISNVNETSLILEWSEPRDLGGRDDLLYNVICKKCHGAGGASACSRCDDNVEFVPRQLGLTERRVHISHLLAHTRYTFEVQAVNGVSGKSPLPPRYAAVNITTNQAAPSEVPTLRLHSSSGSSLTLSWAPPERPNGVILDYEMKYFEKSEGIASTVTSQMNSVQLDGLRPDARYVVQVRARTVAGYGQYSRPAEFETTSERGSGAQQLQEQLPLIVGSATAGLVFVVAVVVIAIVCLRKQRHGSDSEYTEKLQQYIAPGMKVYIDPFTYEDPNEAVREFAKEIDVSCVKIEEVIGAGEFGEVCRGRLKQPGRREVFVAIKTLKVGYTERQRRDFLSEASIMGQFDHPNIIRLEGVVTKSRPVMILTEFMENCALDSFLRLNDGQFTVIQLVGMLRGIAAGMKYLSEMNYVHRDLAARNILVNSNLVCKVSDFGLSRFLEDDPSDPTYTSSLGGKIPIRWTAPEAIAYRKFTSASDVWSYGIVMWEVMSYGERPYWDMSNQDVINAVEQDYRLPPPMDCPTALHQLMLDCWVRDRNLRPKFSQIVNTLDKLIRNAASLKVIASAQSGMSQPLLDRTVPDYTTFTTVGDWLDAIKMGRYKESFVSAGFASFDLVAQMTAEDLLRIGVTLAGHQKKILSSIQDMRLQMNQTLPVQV
To be noted: at 0.1 µM.

The target in assay [13] is T3, Ephrin type-B receptor 3 (Homo sapiens). To be noted: at 1 µM.
The target of assay [14] is T4, Ephrin type-B receptor 4 (Homo sapiens) (UniProt P54760).
T4 sequence (whole entry): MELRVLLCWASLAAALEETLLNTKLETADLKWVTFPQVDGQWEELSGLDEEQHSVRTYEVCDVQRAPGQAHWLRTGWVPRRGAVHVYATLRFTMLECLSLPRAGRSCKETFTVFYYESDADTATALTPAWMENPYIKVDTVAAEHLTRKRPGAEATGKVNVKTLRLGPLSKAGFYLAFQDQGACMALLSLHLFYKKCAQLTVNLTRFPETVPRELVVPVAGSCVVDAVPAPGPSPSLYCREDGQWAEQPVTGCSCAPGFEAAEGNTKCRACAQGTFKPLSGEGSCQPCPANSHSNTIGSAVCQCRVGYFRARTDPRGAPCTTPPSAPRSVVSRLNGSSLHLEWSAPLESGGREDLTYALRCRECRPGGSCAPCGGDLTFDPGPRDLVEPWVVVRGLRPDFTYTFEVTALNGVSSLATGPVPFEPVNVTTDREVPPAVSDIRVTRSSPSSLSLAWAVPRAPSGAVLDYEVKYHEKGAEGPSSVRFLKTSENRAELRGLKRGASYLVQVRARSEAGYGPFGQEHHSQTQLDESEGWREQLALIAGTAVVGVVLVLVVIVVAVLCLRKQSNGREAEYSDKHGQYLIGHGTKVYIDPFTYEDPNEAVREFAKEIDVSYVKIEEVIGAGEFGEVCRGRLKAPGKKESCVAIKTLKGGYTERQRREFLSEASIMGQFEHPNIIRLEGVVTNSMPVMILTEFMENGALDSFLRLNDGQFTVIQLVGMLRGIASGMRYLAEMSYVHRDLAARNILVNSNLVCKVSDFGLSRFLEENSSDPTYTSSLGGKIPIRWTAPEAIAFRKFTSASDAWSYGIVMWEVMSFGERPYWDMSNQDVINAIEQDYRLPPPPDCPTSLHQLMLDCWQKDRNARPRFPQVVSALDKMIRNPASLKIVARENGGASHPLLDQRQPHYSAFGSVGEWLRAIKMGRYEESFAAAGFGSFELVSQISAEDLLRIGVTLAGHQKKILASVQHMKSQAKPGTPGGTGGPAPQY
To be noted: at 0.1 µM.

Assay [15] deals with T4, Ephrin type-B receptor 4 (Homo sapiens). The note with it: at 1 µM.
The target of assay [16] is Receptor tyrosine-protein kinase erbB-2 (Homo sapiens) (UniProt P04626). To be noted: at 0.1 µM.
Assay [17] has the same target. To be noted: at 1 µM.
The target in assay [18] is Receptor tyrosine-protein kinase erbB-4 (Homo sapiens) (UniProt Q15303). To be noted: at 0.1 µM.
Assay [19] has the same target. To be noted: at 1 µM.
The target of assay [20] is Tyrosine-protein kinase Fer (Homo sapiens) (UniProt P16591). The note with it: at 0.1 µM.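 Note: reported figures are averaged percent inhibition of FER.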

Sequence of Receptor tyrosine-protein kinase erbB-2 (Homo sapiens) (P04626 whole entry): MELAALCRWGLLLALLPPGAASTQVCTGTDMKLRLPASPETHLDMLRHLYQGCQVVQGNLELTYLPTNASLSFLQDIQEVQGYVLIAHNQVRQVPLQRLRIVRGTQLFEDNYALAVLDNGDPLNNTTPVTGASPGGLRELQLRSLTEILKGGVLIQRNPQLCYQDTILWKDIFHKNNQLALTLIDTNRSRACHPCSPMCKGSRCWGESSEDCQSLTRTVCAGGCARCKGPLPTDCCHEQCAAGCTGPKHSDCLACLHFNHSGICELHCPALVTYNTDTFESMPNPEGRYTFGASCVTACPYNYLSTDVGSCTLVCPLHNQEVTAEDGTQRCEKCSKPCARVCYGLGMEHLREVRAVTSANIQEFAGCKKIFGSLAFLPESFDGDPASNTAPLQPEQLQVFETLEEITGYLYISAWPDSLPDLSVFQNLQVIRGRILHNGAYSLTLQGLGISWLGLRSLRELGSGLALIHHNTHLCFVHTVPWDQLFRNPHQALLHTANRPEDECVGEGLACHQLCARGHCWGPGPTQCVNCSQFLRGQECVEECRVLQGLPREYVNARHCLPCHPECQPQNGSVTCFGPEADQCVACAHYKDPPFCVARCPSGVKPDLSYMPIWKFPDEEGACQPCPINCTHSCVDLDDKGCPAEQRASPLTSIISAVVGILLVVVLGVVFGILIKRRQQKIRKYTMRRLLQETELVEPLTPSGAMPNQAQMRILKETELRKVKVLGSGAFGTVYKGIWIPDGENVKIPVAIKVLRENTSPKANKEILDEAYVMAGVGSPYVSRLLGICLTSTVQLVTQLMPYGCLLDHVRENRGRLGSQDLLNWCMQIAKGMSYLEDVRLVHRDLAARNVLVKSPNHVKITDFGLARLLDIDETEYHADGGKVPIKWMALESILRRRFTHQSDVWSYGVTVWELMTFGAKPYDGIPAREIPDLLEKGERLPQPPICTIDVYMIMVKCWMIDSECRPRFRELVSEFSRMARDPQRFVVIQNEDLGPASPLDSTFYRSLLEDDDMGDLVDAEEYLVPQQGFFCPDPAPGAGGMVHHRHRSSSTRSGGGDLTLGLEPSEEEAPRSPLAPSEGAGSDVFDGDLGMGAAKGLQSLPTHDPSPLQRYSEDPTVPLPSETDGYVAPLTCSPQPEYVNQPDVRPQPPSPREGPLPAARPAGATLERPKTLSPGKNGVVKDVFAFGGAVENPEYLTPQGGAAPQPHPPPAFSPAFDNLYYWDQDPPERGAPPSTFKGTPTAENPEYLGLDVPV
Sequence of Epidermal growth factor receptor (Homo sapiens), P00533 [T790M] (P00533 whole entry T790M): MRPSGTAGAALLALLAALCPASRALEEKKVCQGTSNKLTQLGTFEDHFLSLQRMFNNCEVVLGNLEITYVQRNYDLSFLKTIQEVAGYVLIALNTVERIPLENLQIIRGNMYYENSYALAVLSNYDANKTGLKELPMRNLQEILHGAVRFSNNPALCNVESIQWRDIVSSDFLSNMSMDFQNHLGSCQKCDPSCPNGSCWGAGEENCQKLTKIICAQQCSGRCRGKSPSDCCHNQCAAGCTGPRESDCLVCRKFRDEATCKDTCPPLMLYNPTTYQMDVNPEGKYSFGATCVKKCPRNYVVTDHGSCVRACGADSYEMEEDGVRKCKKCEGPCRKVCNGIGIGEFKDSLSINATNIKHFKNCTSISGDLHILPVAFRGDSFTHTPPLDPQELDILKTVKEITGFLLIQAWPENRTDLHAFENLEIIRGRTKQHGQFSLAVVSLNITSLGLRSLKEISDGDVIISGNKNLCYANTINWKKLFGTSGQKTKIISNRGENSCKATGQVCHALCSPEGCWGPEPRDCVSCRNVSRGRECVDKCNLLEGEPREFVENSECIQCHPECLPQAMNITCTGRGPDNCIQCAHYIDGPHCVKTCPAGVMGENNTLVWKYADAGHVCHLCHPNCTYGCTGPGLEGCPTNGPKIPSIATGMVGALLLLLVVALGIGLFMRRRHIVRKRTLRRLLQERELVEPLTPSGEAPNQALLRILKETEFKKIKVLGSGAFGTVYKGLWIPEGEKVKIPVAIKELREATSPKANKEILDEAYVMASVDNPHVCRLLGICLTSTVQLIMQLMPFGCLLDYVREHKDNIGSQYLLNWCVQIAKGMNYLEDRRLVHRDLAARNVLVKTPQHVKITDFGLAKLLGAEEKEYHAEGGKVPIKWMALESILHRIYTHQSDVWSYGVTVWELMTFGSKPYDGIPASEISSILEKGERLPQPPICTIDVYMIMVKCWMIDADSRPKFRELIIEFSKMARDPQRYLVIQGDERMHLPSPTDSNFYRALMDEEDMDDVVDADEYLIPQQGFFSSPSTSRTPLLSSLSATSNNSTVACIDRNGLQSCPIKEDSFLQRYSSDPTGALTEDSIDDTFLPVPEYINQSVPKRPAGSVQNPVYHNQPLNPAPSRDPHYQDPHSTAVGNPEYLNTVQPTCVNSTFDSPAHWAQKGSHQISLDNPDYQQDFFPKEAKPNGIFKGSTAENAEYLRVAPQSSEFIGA
Sequence of Receptor tyrosine-protein kinase erbB-4 (Homo sapiens) (Q15303 whole entry): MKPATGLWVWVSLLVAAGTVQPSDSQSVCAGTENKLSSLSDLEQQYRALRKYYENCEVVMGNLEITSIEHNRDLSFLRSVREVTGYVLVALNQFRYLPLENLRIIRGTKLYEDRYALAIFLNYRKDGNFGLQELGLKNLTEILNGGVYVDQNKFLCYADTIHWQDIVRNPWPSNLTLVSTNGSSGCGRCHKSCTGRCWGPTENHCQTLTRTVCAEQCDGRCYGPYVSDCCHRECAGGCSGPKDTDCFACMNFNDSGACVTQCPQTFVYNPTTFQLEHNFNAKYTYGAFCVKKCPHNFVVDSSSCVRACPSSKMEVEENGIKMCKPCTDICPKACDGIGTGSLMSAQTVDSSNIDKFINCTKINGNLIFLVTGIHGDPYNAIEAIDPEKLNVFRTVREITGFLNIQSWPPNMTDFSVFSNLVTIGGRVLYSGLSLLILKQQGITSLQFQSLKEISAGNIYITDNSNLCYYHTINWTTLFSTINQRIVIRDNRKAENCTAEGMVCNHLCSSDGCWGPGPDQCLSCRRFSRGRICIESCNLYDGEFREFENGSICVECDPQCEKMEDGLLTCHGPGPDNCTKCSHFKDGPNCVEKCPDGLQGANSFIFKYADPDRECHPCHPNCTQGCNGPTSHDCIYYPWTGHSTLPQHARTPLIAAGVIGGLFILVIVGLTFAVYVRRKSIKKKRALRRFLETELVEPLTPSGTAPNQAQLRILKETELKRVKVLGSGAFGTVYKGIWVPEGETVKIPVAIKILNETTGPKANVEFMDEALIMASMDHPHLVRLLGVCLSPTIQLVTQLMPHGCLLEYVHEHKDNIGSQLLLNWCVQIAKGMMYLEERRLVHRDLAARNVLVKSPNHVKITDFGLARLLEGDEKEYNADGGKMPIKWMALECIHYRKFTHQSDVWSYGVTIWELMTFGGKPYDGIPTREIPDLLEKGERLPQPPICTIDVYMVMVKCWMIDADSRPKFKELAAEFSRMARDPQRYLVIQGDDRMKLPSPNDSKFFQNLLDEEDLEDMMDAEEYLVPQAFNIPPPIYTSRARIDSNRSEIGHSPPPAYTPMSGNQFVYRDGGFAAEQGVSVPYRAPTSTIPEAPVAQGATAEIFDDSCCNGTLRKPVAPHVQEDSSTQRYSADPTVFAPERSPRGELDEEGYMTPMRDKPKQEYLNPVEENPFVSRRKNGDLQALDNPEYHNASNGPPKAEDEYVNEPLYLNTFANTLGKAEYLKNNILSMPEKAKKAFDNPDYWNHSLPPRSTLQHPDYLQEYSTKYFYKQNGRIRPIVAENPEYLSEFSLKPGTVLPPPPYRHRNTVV
Sequence of Epidermal growth factor receptor (Homo sapiens), P00533 [L858R,T790M] (P00533 whole entry T790M/L858R, looked up): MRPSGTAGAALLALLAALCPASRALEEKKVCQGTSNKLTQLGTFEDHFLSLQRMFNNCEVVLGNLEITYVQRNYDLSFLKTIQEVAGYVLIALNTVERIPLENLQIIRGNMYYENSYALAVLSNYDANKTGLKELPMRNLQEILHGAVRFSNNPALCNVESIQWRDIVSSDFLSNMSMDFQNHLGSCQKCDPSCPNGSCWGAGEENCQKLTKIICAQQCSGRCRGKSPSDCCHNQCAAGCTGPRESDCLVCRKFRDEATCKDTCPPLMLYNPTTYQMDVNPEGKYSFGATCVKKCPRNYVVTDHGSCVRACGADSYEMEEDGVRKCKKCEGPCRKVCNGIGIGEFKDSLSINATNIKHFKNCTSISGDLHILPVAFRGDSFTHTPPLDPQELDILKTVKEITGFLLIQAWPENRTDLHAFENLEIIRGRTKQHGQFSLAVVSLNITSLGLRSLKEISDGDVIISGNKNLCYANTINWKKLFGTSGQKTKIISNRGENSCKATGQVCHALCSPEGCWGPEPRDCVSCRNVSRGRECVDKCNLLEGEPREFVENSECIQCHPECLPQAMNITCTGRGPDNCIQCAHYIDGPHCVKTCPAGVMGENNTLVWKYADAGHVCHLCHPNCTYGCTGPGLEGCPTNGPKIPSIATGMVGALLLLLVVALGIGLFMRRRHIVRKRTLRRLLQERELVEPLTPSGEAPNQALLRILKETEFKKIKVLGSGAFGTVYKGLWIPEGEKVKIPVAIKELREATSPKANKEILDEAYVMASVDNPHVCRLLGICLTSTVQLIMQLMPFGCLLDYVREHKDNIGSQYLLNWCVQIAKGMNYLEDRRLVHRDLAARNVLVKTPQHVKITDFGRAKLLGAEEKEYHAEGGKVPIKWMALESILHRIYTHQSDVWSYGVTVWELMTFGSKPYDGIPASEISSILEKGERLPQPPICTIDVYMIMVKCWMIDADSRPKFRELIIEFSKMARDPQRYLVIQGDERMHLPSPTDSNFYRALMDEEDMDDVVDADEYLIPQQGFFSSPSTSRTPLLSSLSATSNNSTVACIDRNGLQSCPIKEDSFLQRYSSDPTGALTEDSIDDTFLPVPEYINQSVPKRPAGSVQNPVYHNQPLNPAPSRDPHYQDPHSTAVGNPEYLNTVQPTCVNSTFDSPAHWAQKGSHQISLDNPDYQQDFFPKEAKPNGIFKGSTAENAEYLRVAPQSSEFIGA

`COc1ccc2c(-c3ccnc(Nc4cccc(OC(F)(F)F)c4)n3)cnn2n1`: the inhibition in assay [1] was 3.37%; in [2], 2.65%; in [3], 2.88%; in assay [4], 1.21%; in assay [5] it was 2.29%; in [6], 6.89%. The inhibition in assay [7] stood at 7.93%; in assay [8], 11.3%; in [9] it was 24.1%; in [10], 5.72%; in assay [11], 14.9%; in assay [12], 3.51%. Moreover, the inhibition is 5.86% in assay [13]; 0.79% in assay [14]; 4.73% in assay [15]; 1.6% in [16]; 2.79% in assay [17]; 8.76% in [18]. Also, the inhibition worked out at 9.71% in [19] and 4.88% in [20].

In the case of `COc1ccc(-c2nn3ncccc3c2-c2ccnc(Nc3ccc4c(c3)OCCO4)n2)cc1`, the inhibition in [1] is 5.19%; in assay [2], 0.11%; in assay [3], 17.8%; in assay [4], -0.24%; in assay [5], 0.86%; in assay [6], -1.04%. The inhibition was 0.38% in assay [7]; 0.61% in [8]; 13.8% in assay [9]; 1.72% in assay [10]; 35% in assay [11]; 1.77% in assay [12]. Moreover, the inhibition in assay [13] was 6.41%; in [14] it was -0.35%; in assay [15], 15.6%; in assay [16], 0.95%; in [17] it was 17.2%; in assay [18], 55.9%. Besides, the inhibition in assay [19] is 108%; in [20] it was 1.56%.

For `Cc1ccc2c(-c3ccnc(Nc4ccccc4)n3)c(-c3ccc(F)cc3)nn2n1`, the inhibition in [1] is 51.1%; in [2], 33.7%; in assay [3], 81.9%; in assay [4], 6.42%; in assay [5], 15%; in assay [6] it was 9.53%. In addition, the inhibition in assay [7] is 18.1%; in assay [8], 11.5%; in assay [9] it was 52.1%; in [10], 24.9%; in [11], 70.6%; in assay [12] it was 6.49%. The inhibition came to 11.4% in assay [13]; 12.9% in assay [14]; 56.9% in [15]; 3.68% in [16]; 32.3% in assay [17]; 67.3% in assay [18]. The inhibition in assay [19] was 88.7%; in assay [20], 0.47%.
